# Results filed as inconclusive are left out. A call without a number means that no potency is given here. Calls of active or inactive are those of the source. Unless noted, the call rests on the fitted dose curve.
# What was measured:
# [1] = qHTS for Inhibitors of the Functional Ribonucleoprotein Complex (vRNP) of Lassa (LASV) Arenavirus: Viability assay - alamar blue signal for LASV Primary Screen (AID 1347083; calls by dose curve; tested in HEK293 reporter line; further: nearly all actives have a fitted effect of over 80% in size)
# [2] = qHTS for Inhibitors of the Functional Ribonucleoprotein Complex (vRNP) of Lymphocytic Choriomeningitis Arenaviruses (LCMV): Viability assay - alamar blue signal for LCMV Primary Screen (AID 1347085; calls by dose curve; tested in HEK293 reporter line; further: nearly all actives have a fitted effect of over 80% in size)
# [3] = target: Nucleoprotein (Lymphocytic choriomeningitis virus (strain Armstrong)) (UniProt P09992); assay: qHTS for Inhibitors of the Functional Ribonucleoprotein Complex (vRNP) of Lymphocytic Choriomeningitis Arenaviruses (LCMV): LCMV Primary Screen - GLuc reporter signal (AID 1347086); further: nearly all actives have a fitted effect of over 70% in size
# Chain of Nucleoprotein (Lymphocytic choriomeningitis virus (strain Armstrong)) (P09992 whole entry, looked up): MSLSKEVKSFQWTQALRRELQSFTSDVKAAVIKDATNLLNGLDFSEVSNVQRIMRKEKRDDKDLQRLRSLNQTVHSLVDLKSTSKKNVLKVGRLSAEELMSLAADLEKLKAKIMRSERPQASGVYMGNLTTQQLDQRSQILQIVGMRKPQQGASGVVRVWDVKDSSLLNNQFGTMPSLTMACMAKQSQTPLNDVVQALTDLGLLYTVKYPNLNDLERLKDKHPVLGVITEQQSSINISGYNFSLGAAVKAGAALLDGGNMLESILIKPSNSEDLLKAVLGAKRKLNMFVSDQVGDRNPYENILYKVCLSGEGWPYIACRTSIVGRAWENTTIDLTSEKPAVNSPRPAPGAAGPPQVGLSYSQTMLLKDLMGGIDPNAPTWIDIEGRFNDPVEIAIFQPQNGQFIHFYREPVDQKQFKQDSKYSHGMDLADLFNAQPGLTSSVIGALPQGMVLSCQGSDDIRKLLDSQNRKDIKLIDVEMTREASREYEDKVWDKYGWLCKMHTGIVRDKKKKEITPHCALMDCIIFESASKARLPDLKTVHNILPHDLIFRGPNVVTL
# Potency means the concentration at half of the fitted maximal effect.
Structure (SMILES),Potency [1],Potency [2],Potency [3]
CC(=O)NCCc1c[nH]c2ccccc12,inactive,inactive,inactive
O=C(Nc1ccccc1-c1cn2c(CN3CCNCC3)csc2n1)c1cnc2ccccc2n1,inactive,inactive,inactive
CN(C)CC/C=C1/c2ccccc2COc2ccc(CC(=O)O)cc21,inactive,inactive,inactive
C[N+](C)(C)CC(=O)O,inactive,inactive,inactive
CC(=O)Nc1ccc(O)cc1,inactive,inactive,inactive
Cc1c(C)c2c(c(C)c1OC(=O)c1cccnc1)CC[C@@](C)(CCC[C@H](C)CCC[C@H](C)CCCC(C)C)O2,inactive,inactive,inactive
C[C@@H]1CN(c2c(F)c(N)c3c(=O)c(C(=O)O)cn(C4CC4)c3c2F)C[C@H](C)N1,inactive,inactive,inactive
Nc1nnnn1-c1ccccc1,inactive,inactive,inactive
C[C@]12N[C@H](Cc3ccccc31)c1ccccc12,inactive,inactive,inactive
O=C(O)CC(O)C(=O)O (centres undefined),inactive,inactive,inactive
O=C(O)Cc1ccccc1Oc1ccc(Cl)cc1Cl,inactive,inactive,inactive
COc1cc(S(N)(=O)=O)cc(C(=O)O)c1OC,inactive,inactive,inactive
CCN1CCN(Cc2ccc(-c3cc4c(N[C@H](C)c5ccccc5)ncnc4[nH]3)cc2)CC1,0.0077 µM (active),inactive,inactive
CCCCCCCCCCCCCC(=O)N[C@H](CO)[C@H](O)c1ccc([N+](=O)[O-])cc1,inactive,inactive,inactive
CCCCc1ccc(NS(=O)(=O)c2ccc(C)c(C(=O)N3CCN(c4cccc(C)c4C)CC3)c2)cc1,inactive,inactive,inactive
O=c1cc(CN2CCOCC2)occ1OCCCCCSc1ccnc2cc(C(F)(F)F)ccc12,1.93 µM (active),0.273 µM (active),1.22 µM (active)
CCN1CCc2nc(N)oc2CC1,inactive,inactive,inactive

Structure (SMILES),Potency [1],Potency [2],Potency [3]
NC(N)=NOCCC(N)C(=O)O (centres undefined),inactive,inactive,inactive
CCOC(=O)C(C)Oc1cccc2c(=O)n(CC(=O)Nc3ccc4c(c3)OCCO4)ccc12 (centres undefined),inactive,inactive,inactive
Cc1nn(Cc2ccccc2Cl)c(C)c1CN(C)CC(O)COc1ccc(Cl)cc1 (centres undefined),inactive,inactive,inactive
COc1ccccc1-c1cccc(-c2c(O)c3cc(C#N)c(Cl)cc3[nH]c2=O)c1,inactive,inactive,inactive
C[C@@H](N)C1CCC(C(=O)Nc2ccncc2)CC1 (some centres undefined),21.7 µM (active),0.863 µM (active),9.68 µM (active)
O=C(NCCCNc1nc(Nc2cccc(NC(=O)N3CCCC3)c2)ncc1I)c1cccs1,3.85 µM (active),34.3 µM (active),inactive
O=C(O)c1ccccn1,inactive,inactive,inactive
C[C@@H](N)C(=O)O,inactive,inactive,inactive
O=C(O)c1ccccc1NCCc1ccccc1,inactive,inactive,inactive
O=c1cc(-c2ccccc2)oc2ccccc12,inactive,inactive,inactive
COc1cc2c(cc1OC)C(=O)CC2,inactive,inactive,inactive
CS(=O)(=O)Oc1ccc2c(NC(N)=O)c(C(=O)c3ccc(Cl)cc3Cl)oc2c1,27.3 µM (active),27.3 µM (active),inactive
CN1[C@@H]2CC[C@H]1CC(OC(=O)C(O)c1ccccc1)C2 (some centres undefined),inactive,inactive,inactive
OCCn1cc(-c2cnc3nnn(Cc4ccc5ncccc5c4)c3n2)cn1,inactive,inactive,inactive
O=C1[C@H](Cc2ccc(O)cc2)N2C(=O)CCN(C(=O)NCc3ccccc3)[C@H]2CN1Cc1cccc2ccccc12,19.3 µM (active),24.3 µM (active),19.3 µM (active)
CC(C)=CCCC(C)=CCCC(C)=CCSc1ccccc1C(=O)O,2.43 µM (active),9.68 µM (active),4.32 µM (active)

# — PubChem BioAssay (NCATS)
